DT40 TDP1 CPT: DT40-hTDP1 cell growth loss with CPT; Potency, µM (highest dose often 46.2 µM), for inactives: top-dose activity change, negative = growth inhibition, hits mostly inhibitors; chicken DT40 Tdp1-/-;hTDP1 cells + 20 nM CPT, ATP luminescence, 48 h; 12% of 420,000 active; also: % is scaled to controls: 0 for no effect and ±100 for the full control effect; nearly all actives have a fitted effect of over 55% in size
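Chicken DT40 Tdp1-/- cells stably complemented with human TDP1 were seeded at 400 cells/well in medium containing 20 nM camptothecin, exposed to pin-transferred compounds, and grown at 37 °C for at least 48 hr. Viability was read as ATP luminescence.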
TDP1 cell noCPT: qHTS for Inhibitors of human tyrosyl-DNA phosphodiesterase 1 (TDP1): qHTS in cells in absence of CPT. Potency, µM (titrated, usually from 46.2 µM), inactives show at the top dose activity change, negative = growth inhibition, most hits filed as inhibitors. DT40 Tdp1-/- hTDP1 cells, no CPT, ATP luminescence, 48 h. 15% of 420,000 active. AID 686978, 2013; also: % is scaled to controls: 0 for no effect and ±100 for the full control effect; nearly all actives have a fitted effect of over 55% in size
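No-CPT arm: Tdp1-/-;hTDP1 DT40 cells (400/well) plus compounds, incubated ≥48 hr at 37 °C. Readout CellTiter-Glo luminescence.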
HepG2 viability: kills HepG2 cells in TGF-b inhibitor counter-screen; HepG2 CAGA-GFP viability, ATP luminescence, 18 h; Potency, µM (top dose mostly 46.1 µM), without a hit: at the highest dose activity change, negative = cytotoxicity, hits mostly cytotoxic; 0.76% of 410,000 active
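CellTiter-Glo luminescence gave cytotoxicity after 18 hours at 37 degrees C. The cells were HepG2 CAGA-GFP in 1% FBS DMEM, stimulated with 500 pg/mL TGF-beta after compound addition. %Activity was normalised to no-cell wells (complete cell-killing) and DMSO (no toxicity), and curves were fitted and classified.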
TGFb SMAD3 inh: TGF-b pathway inhibition | HepG2 CAGA-GFP TGF-b/SMAD3 reporter, GFP fluorescence, 18 h; TGF-beta stimulated, 500 pg/mL final | Potency, µM (highest dose often 46.1 µM), for the others: at the top dose activity, negative = inhibition, actives largely listed as inhibitors | 1.2% of 410,000 active | AID 588855; also: % is scaled to controls: 0 for no effect and ±100 for the full control effect; nearly all actives have a fitted effect of over 65% in size
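HEPG2 CAGA-GFP reporter cells (1000/well, DMEM with 1% FBS) received compounds, then recombinant TGF-beta at 500 pg/mL final for 18 hours at 37 degrees C. Per-cell GFP summed per well was normalised to unstimulated and stimulated DMSO controls before curve fitting.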
HT1080 IDH1KD tx: kills HT-1080 cells with IDH1 knockdown. Potency, µM (doses to about 46.1 µM), inactives show top-dose activity, negative = toxicity, actives largely listed as cytotoxic. AID 686971. 2% of 360,000 active. HT-1080 IDH1 knockdown viability, ATP luminescence, 48 h;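 also: 0% = DMSO wells and -100% = cell-free medium wells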
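IDH1KD HT-1080 cells, 750/well, RPMI + 5% FBS; compound pinned after 2 h settling; 48 h, 37 °C; CellTiter-Glo luminescence; % activity normalised to DMSO and no-cell wells; curves fitted, classed by r2 and efficacy.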
HT1080NT lethal: kills 2HG-producing HT-1080-NT fibrosarcoma cells; HT-1080-NT fibrosarcoma viability, CellTiter-Glo ATP luminescence, 48 h; Potency, µM (top dose mostly 46.1 µM), for the others: at the highest dose activity, negative = less viability, most hits filed as cytotoxic; 1.6% of 360,000 active; AID 686970;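 also: NT is the 2HG producing partner of a matched IDH1 knockdown line; 0% = DMSO-treated cells and -100% = media-only wells without cells; nearly all actives have a fitted effect of over 55% in size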
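Fibrosarcoma NT cells, 750 per well in 5% FBS RPMI, were exposed to compound for 48 hours. Viability: CellTiter-Glo luminescence.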
Active calls of the source: *. In the library only some 17% were active in any assay of this set; here they are far more common. Calls follow the shape of the dose curve; as a rule, active = well fitted curve in the direction sought with a large enough effect; inconclusive = small, poorly fitted or top-dose-only effect, or another doubt; inactive = no such curve, though single readings can be large; an effect the other way counts as inactive or inconclusive. Potency is read from the fitted curve at half-maximal effect.

Screening CCOP(=O)(OCC)C(NC(=O)CC(C)C)C(Cl)(Cl)Cl (configuration not stated) returned DT40 TDP1 CPT 10%, TDP1 cell noCPT 6%, HepG2 viability 2%, TGFb SMAD3 inh 4%, HT1080 IDH1KD tx 0% and HT1080NT lethal 13%.
`CCCc1c(C)nc(-c2ccc(C)cc2)nc1OC(=O)N(C)C` gave DT40 TDP1 CPT 15%, TDP1 cell noCPT -24%, HepG2 viability -27%, TGFb SMAD3 inh -2%, HT1080 IDH1KD tx 6% and HT1080NT lethal 11%.
CN(C)S(=O)(=O)c1cc(NC(=O)COC(=O)Cc2ccccc2)ccc1Cl was read as DT40 TDP1 CPT inconclusive, TDP1 cell noCPT 18µM*, HepG2 viability -10%, TGFb SMAD3 inh -15%, HT1080 IDH1KD tx 2% and HT1080NT lethal 0%.
`CCCCN1C(=O)NC(=O)C2(Cc3c(nc4c(C)cccn4c3=O)N3CCc4ccccc4C32)C1=O` (configuration not stated) gave DT40 TDP1 CPT 21µM*, TDP1 cell noCPT 16µM*, HepG2 viability -16%, TGFb SMAD3 inh -24%, HT1080 IDH1KD tx -5% and HT1080NT lethal 0%.
`COc1cc2c(cc1O)CC1c3c(cc(O)c(OC)c3-2)CCN1C` (configuration not stated) gave DT40 TDP1 CPT -28%, TDP1 cell noCPT -25%, HepG2 viability -14%, TGFb SMAD3 inh -9%, HT1080 IDH1KD tx 0% and HT1080NT lethal -6%.
For CN1C(=O)C(C2c3ccccc3C(=O)N2Cc2ccccc2)C(=O)N(C)C1=O (configuration not stated) the results were DT40 TDP1 CPT 4%, TDP1 cell noCPT 10%, HepG2 viability 60%, TGFb SMAD3 inh 12%, HT1080 IDH1KD tx 17% and HT1080NT lethal 19%.
CCOC(=O)c1c(-c2ccc(OC)cc2)oc2ccc(OC(=O)N(C)C)cc12 was read as DT40 TDP1 CPT inconclusive, TDP1 cell noCPT 18µM*, HepG2 viability -38%, TGFb SMAD3 inh -2%, HT1080 IDH1KD tx inconclusive and HT1080NT lethal inconclusive.
For NC(Cc1ccc(C(F)(F)F)cc1)c1csc(Nc2nncc3ccccc23)n1 (configuration not stated) the results were DT40 TDP1 CPT 13µM*, TDP1 cell noCPT 21µM*, HepG2 viability -79%, TGFb SMAD3 inh inconclusive, HT1080 IDH1KD tx inconclusive and HT1080NT lethal inconclusive.
CN(C)c1cccc2c(C#N)ccc(N(C)C)c12 was read as DT40 TDP1 CPT -1%, TDP1 cell noCPT -20%, HepG2 viability 2%, TGFb SMAD3 inh 0%, HT1080 IDH1KD tx -2% and HT1080NT lethal -13%.
CCOC(=O)C1=C(C)OC(N)=C(C#N)C12C(=O)N(C)c1ccccc12 (configuration not stated) was read as DT40 TDP1 CPT 6%, TDP1 cell noCPT -8%, HepG2 viability -18%, TGFb SMAD3 inh inconclusive, HT1080 IDH1KD tx 0% and HT1080NT lethal 5%.
`COc1ccc(C2CC(=O)Nc3cc4c(cc32)OCO4)c(OC)c1` (configuration not stated) gave DT40 TDP1 CPT inconclusive, TDP1 cell noCPT 15µM* and HepG2 viability -14%.
`O=C1NCN(c2ccccc2)C12CCN(C(c1ccnc3ccccc13)c1nnnn1C1CCCC1)CC2` (configuration not stated) gave DT40 TDP1 CPT inconclusive, TDP1 cell noCPT inconclusive, HepG2 viability 3%, TGFb SMAD3 inh -22%, HT1080 IDH1KD tx -7% and HT1080NT lethal -10%.
Screening COc1ccc(OC)c([C@@H](O)[C@H](C)N)c1 returned DT40 TDP1 CPT -26% and TDP1 cell noCPT -15%.
Cc1ccc(C)c(N2CCN(c3ncnc4onc(C)c34)CC2)c1 was read as DT40 TDP1 CPT inconclusive, TDP1 cell noCPT 13µM*, HepG2 viability -22% and TGFb SMAD3 inh inconclusive.
`COC(=O)C1=C(c2ccccc2)C[C@@H]2CC[C@H]1N2C(=O)NC(C)C` gave DT40 TDP1 CPT -16%, HepG2 viability 5%, TGFb SMAD3 inh -1%, HT1080 IDH1KD tx 6% and HT1080NT lethal 6%.
COC(=O)C1=C(c2ccccc2OCc2ccccc2)C[C@@H]2CC[C@H]1N2C(=O)NCCOc1ccccc1Cl was read as DT40 TDP1 CPT inconclusive, TDP1 cell noCPT inconclusive, HepG2 viability -60%, TGFb SMAD3 inh inconclusive, HT1080 IDH1KD tx -13% and HT1080NT lethal -10%.
Screening O=C(COc1ccc(Cl)cc1)N1CCN(Cc2ccc([N+](=O)[O-])cc2)CC1 returned DT40 TDP1 CPT inconclusive, TDP1 cell noCPT 23µM*, HepG2 viability -34%, TGFb SMAD3 inh inconclusive, HT1080 IDH1KD tx -13% and HT1080NT lethal -6%.
`C=CCNC(=O)c1ccccc1NC(=O)c1ccc(Cl)c(S(=O)(=O)Nc2cc(C)ccc2C)c1` gave DT40 TDP1 CPT 18µM*, TDP1 cell noCPT inconclusive, HepG2 viability -4%, TGFb SMAD3 inh inconclusive, HT1080 IDH1KD tx inconclusive and HT1080NT lethal inconclusive.
O=C(NC12CC3CC(CC(C3)C1)C2)OC1CN2CCC1CC2 (configuration not stated) was read as DT40 TDP1 CPT 4%, TDP1 cell noCPT inconclusive, HepG2 viability 0%, TGFb SMAD3 inh -16%, HT1080 IDH1KD tx 0% and HT1080NT lethal 0%.
CNC(C)C#Cc1ccc2oc3cc(C)c(C)cc3c(=O)c2c1 (configuration not stated) was read as DT40 TDP1 CPT inconclusive, TDP1 cell noCPT 15µM*, HepG2 viability -25%, TGFb SMAD3 inh inconclusive, HT1080 IDH1KD tx -25% and HT1080NT lethal -19%.
`CCC(=O)c1c(O)n(C2CCCCCC2)c(=O)[nH]c1=O` gave DT40 TDP1 CPT 6.5µM*, TDP1 cell noCPT 16µM*, HepG2 viability -33%, TGFb SMAD3 inh 3%, HT1080 IDH1KD tx inconclusive and HT1080NT lethal -16%.
C=CCN1CC[C@]23c4c5ccc(O)c4O[C@@H]2C(=O)CC[C@]3(O)[C@H]1C5 was read as DT40 TDP1 CPT -3% and TDP1 cell noCPT -11%.

Screens: PubChem BioAssay, National Center for Advancing Translational Sciences (NCATS)
